In the supplement of paper PMC12819154, “High-throughput peptide-centric local stability assay extends protein–ligand identification to membrane proteins, tissues and bacteria” (Nature Structural & Molecular Biology, 2025) one finds log2 fold change data, which are given here for three targets.

Sequence of UniProt Q9UL54 (Q9UL54 whole entry): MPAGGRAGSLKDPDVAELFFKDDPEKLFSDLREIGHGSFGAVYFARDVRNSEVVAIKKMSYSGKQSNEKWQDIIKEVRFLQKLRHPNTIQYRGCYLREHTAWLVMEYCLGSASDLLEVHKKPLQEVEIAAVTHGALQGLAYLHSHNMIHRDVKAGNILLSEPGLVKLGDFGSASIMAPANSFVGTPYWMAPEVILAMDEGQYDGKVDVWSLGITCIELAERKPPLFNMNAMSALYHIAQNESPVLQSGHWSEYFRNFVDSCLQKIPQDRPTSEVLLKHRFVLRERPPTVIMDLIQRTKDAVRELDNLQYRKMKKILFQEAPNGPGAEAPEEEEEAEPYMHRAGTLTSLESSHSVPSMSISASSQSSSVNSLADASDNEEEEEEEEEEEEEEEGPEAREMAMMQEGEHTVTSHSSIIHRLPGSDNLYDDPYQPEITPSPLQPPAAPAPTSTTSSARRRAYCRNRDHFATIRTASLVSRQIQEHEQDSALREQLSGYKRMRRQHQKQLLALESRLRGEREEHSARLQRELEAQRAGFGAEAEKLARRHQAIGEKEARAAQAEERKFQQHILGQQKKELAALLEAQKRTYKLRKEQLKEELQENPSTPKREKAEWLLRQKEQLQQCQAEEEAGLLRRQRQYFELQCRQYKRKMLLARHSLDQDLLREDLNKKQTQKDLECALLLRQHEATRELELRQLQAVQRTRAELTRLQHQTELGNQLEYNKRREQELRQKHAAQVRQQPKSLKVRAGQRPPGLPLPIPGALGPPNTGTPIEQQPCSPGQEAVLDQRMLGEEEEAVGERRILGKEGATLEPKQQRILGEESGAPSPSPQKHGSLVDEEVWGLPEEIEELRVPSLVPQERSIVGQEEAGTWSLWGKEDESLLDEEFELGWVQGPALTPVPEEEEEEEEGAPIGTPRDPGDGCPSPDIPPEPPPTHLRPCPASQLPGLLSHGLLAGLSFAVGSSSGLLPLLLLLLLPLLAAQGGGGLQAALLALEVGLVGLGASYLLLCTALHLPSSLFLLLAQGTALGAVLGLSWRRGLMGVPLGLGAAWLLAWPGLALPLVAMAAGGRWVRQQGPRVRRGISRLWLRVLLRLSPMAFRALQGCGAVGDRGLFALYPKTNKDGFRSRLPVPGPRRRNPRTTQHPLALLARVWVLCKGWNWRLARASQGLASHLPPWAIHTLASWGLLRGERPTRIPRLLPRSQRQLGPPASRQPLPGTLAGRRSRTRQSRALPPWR
Sequence of UniProt Q9UKE5 (Q9UKE5 whole entry, looked up): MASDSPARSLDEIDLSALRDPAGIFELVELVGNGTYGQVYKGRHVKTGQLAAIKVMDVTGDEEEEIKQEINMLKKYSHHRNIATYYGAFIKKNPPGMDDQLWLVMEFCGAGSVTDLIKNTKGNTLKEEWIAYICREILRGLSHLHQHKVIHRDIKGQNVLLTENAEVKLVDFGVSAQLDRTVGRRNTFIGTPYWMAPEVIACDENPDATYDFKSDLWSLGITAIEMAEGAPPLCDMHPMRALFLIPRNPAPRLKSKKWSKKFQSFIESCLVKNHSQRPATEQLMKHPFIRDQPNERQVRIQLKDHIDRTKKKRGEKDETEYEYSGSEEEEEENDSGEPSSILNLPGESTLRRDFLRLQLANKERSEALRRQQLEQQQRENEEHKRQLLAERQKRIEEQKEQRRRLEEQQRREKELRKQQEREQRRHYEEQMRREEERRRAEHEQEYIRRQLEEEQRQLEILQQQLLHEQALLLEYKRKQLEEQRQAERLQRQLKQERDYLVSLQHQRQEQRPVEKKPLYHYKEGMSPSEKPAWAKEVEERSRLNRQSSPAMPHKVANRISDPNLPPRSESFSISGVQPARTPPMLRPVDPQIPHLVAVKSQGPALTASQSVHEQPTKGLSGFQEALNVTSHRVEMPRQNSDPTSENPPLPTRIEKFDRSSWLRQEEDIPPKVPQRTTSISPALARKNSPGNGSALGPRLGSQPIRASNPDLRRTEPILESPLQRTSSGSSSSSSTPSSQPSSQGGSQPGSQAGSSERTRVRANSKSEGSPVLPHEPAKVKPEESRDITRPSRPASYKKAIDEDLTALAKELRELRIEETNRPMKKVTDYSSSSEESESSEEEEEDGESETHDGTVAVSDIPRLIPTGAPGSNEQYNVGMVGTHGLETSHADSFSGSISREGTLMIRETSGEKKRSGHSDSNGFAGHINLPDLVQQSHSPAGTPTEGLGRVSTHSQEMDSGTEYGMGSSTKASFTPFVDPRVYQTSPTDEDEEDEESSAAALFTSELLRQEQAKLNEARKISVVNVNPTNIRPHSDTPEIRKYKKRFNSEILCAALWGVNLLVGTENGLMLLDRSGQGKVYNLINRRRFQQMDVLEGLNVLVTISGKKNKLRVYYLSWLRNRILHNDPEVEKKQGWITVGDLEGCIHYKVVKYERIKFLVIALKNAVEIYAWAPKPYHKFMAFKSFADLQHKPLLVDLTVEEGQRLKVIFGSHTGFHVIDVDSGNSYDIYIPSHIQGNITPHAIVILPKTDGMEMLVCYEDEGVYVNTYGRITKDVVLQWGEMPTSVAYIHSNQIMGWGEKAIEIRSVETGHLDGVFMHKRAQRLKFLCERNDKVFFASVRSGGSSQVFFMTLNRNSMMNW
Sequence of UniProt P10398 (P10398 whole entry): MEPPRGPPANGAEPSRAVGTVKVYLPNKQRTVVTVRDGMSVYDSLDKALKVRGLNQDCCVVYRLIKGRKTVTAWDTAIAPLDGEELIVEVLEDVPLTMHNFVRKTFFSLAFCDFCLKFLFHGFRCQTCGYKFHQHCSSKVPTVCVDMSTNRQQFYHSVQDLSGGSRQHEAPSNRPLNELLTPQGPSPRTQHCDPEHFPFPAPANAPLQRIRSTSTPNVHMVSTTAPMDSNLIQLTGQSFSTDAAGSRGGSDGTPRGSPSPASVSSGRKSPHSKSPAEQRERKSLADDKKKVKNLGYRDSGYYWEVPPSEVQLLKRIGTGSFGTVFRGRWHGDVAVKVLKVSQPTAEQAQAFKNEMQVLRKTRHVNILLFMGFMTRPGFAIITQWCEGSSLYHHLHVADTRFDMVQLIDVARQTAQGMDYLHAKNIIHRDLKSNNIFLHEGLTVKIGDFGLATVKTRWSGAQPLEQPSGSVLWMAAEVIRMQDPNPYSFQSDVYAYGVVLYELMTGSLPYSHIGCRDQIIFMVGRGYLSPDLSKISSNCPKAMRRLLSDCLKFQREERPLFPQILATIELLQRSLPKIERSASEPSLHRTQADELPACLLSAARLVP

Compound in the experiment: Cc1nc(Nc2ncc(C(=O)Nc3c(C)cccc3Cl)s2)cc(N2CCN(CCO)CC2)n1 [dasatinib]
As to the kind of experiment: log2 fold change of tryptic peptide abundance, ligand vs vehicle (limited proteolysis) (log2 ratio); higher = more trypsin-susceptible (destabilized). Conditions: ligand concentration: 5 uM; sample: K562 cleared lysate.
Regarding “TNIK (peptide sequence: NHSQRPATEQLMK, peptide start residue: 273) (UniProt Q9UKE5)”, the log2 fold change is -0.606.
Turning to “ARAF (peptide sequence: RLLSDCLK, peptide start residue: 544) (UniProt P10398)”, the log2 fold change came to 0.619.
“TAOK2 (peptide sequence: ELDNLQYR, peptide start residue: 299) (UniProt Q9UL54)”: the log2 fold change came to 0.422.
